Data reported in the supplement of paper PMC6555819.

Columns and labels:
Assay in all cases: PBM binding z-score (relative to random genomic background probes); higher = stronger binding; sequences stand for … in GC…GCGATTGACAGCGTAGAATGAAGG
[1] = system: FXR:RXRa (NR concentration 270 nM, RXRa partner concentration 90 nM)
Procedure, shortened: (§1)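 Regression normalization was applied to scanned fluorescence from custom Agilent 4×180K protein-binding microarrays. Before scanning, arrays were incubated 1 h with ligand-free nuclear receptor dimers, and binding was detected with antibodies against each partner (one per run). Binding z-scores use the random background probes as reference.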

[2] = system: LXRa:RXRa (NR concentration 270 nM, RXRa partner concentration 90 nM)
Procedure, shortened: as §1

[3] = system: LXRa homodimer (NR concentration 270 nM)
Procedure, shortened: as §1

[4] = system: LXRb:RXRa (NR concentration 270 nM, RXRa partner concentration 90 nM)
Procedure, shortened: as §1

[5] = system: LXRb homodimer (NR concentration 270 nM)
Procedure, shortened: as §1

[6] = system: PPARa:RXRa (NR concentration 270 nM, RXRa partner concentration 90 nM)
Procedure, shortened: as §1

[7] = system: PPARg:RXRa (NR concentration 180 nM, RXRa partner concentration 90 nM)
Procedure, shortened: as §1

[8] = system: PPARg:RXRa 270nM:90nM, anti-RXR (NR concentration 270 nM, RXRa partner concentration 90 nM)
Procedure, shortened: as §1

[9] = system: PPARg:RXRa 30nM:10nM, anti-RXR (NR concentration 30 nM, RXRa partner concentration 10 nM)
Procedure, shortened: as §1

[10] = system: PPARg:RXRa 90nM:30nM, anti-RXR (NR concentration 90 nM, RXRa partner concentration 30 nM)
Procedure, shortened: as §1

Row | Sequence | PBM binding z-score [1] | PBM binding z-score [2] | PBM binding z-score [3] | PBM binding z-score [4] | PBM binding z-score [5] | PBM binding z-score [6] | PBM binding z-score [7] | PBM binding z-score [8] | PBM binding z-score [9] | PBM binding z-score [10]
1 | TCTGATAGGTCAACGATGGTCAGCTAATCTGCTA | 5.29 | 4.83 | 0.975 | 3.31 | 0.737 | 4.76 | 3.47 | 4.48 | 3.79 | 4.21
2 | GATACAGGGTCAGCTAGAGGCCAGAGTCTGGAAA | 4.63 | 2.79 | -0.316 | 2.18 | -0.91 | 4.47 | 3.57 | 3.41 | 0.796 | 2.27
3 | CGTCCAAGGTCAAAGAGGTCAGTGAATGCCGAGT | 7.54 | 6.09 | 4.44 | 5.48 | 1.51 | 5.88 | 5.22 | 5.89 | 2.41 | 4.63
4 | TCTTGTAGATCAGCAGGTTAAGAAAGCTGGCCAA | -0.00874 | 0.161 | -0.357 | 0.167 | -0.4 | 0.684 | -0.446 | 1.3 | 2.21 | 1.66
5 | CCTACTGGGCCACGAAATGTCATTGATTCAGTGA | -0.161 | -0.0585 | -0.34 | -0.341 | -0.393 | 0.653 | 1.58 | 1.24 | -0.144 | 0.475
6 | TCTAGTTGGTCACGTAGGTCACACACGACGGGTA | 2.06 | 1.85 | 1.01 | 2 | 0.514 | 2.78 | 2.17 | 3.05 | 3.43 | 3.35
7 | CCGACTAGGGCAGAAAGGTTACCATACCATCCGG | 0.259 | 0.701 | 0.0905 | 0.925 | -0.912 | 2.11 | 1.79 | 2.27 | 0.723 | 1.86
8 | CTCGAAAGGTCGTGCTCAGGTCAGTATACCAAAC | 5.86 | 5.15 | 1.44 | 4.15 | 0.558 | 5.2 | 3.19 | 4.09 | 1.06 | 2.7
9 | ATATGTCGGTTACATCCGGGTCATTCAGGCTATG | 1.65 | 2.86 | 1.27 | 1.92 | 0.559 | 2.79 | 1.55 | 1.48 | 0.573 | 1.09
10 | GCGACTGGGGCAAAGCAGCTTACCATAAGGTTGG | -0.808 | -0.965 | -0.698 | -0.42 | -1.09 | 0.229 | 1 | 1.18 | -0.326 | 0.688
11 | ACTCGGAGGACAAAGATCAGAGCTACGCCAGTGA | -0.308 | -0.42 | -0.56 | -0.616 | -0.443 | 0.399 | 1.61 | 2.24 | 0.508 | 1.43
12 | TCTATTAGTTGAAGGGCAAACGACGAGTCCGTTT | 0.768 | 1.24 | 0.6 | 1.3 | 0.637 | 1.43 | 0.285 | 2.43 | 3.63 | 2.94
13 | CCGACTGGGGCAAGGTTACCATGACGCACAGCCA | -0.0845 | 0.558 | 0.0292 | 0.445 | -1.06 | 1.87 | 2.78 | 3.14 | 1.24 | 2.47
14 | AATACAGTGTCATCGTAGGCCAGAGTACGCACAG | 0.397 | 1.79 | -0.224 | 0.401 | -0.022 | 0.815 | 1.05 | 0.517 | 0.42 | 0.495
15 | CCTTACAGGTCACTCCAGGTTATAGCATCGGAGT | 5.51 | 7.41 | 5.05 | 5.43 | 1.27 | 4.75 | 3.81 | 3.66 | 1.52 | 2.79
16 | AGAATGAAGTTATACGTAGATCAGGGAAGAAAGT | -0.499 | -0.297 | -0.439 | -0.59 | -0.391 | -0.311 | 0.842 | -0.228 | 0.0525 | -0.163
17 | ACCATTAGTTGACTTAGGGCAACCGATACGACGC | 0.502 | 0.629 | 0.679 | 0.464 | 0.693 | 0.273 | 1.06 | 0.133 | 0.182 | 0.582
18 | TCTCGGAGGACACGAAGGTCCGAGCTTTCCAGAG | 0.324 | -0.29 | -0.723 | -0.734 | -1.4 | 0.0732 | -0.408 | 0.645 | 1.71 | 1.12
19 | AGTCATAGTTCAGGACGAGGTAACGTAAAGCACG | 1.09 | 1.13 | -0.0495 | 0.662 | 0.0216 | 1.54 | 1.53 | 1.53 | 0.782 | 0.867
20 | GCTATTAGTTGAAAGGGCAAACGAATGATTCTCG | 0.733 | 0.93 | 0.494 | 1.13 | -0.0679 | 2.7 | 2.92 | 4.48 | 2.73 | 4.34
21 | CGTCCAGGGTCAAAGGTCAGTGAAGAGATGACGG | 7.97 | 6.14 | 1.67 | 6.18 | 0.58 | 7.21 | 10.5 | 8.6 | 7.61 | 8.6
22 | CCTATTAGTTGACTATAAGGGCAACCGAAGCTCG | 0.392 | 0.149 | 0.0612 | 0.294 | 0.219 | 0.121 | 0.445 | 0.0483 | 0.0994 | -0.284
